High-throughput results from PubChem BioAssay.
A selection: hits, their analogues and other compounds. The true share with any hit is near 5.4%.
A3G deaminase – blocks human APOBEC3G single-stranded DNA deamination; 330,000 compounds, 0.28% hits; inhibition, % at 20 µM; recombinant A3G, ssDNA deamination FAM/TAMRA fluorescence; Q9HC16;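 active = inhibition of at least 40% at 20 µM, with no more than 30% in the related APOBEC3A deaminase screen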;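 also: plate controls were DMSO wells with A3G for no effect and wells lacking A3G enzyme for full effect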
ALR inh – blocks human ALR sulfhydryl oxidase activity; P55789; purified ALR, DTT oxidation, H2O2 HRP-luminol luminescence; inhibition, % (concentration not given with the values); 290,000 compounds, 3.8% hits;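 active = mean replicate inhibition above about 79%, with every replicate also reaching it, limit read from the data; inconclusive = only one of the two criteria met; inactive = mean below limit and not every replicate reaching it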
Target sequence (P55789 whole entry, looked up): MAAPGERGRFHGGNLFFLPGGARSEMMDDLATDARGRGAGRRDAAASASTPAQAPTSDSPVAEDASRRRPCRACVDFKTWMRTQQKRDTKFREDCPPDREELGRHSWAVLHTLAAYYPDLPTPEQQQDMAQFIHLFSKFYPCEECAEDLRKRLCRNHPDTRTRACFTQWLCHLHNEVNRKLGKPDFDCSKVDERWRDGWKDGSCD
aDG glyco act – increases alpha dystroglycan glycosylation; 360,000 compounds, 0.22% hits; activation, % at 10 µM; Pro5-aDG cells, alpha-DG glycosylation AlphaScreen (IIH6); 0% Pro5, 100% B10-LARGE cell signal;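 active = activation of at least 8% versus controls, or a plate z-score of at least 8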;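 also: Pro5 are CHO cells carrying HIG-tagged alpha-DG that lacks glycosylation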
rCAG binder – molecules binding r(CAG) RNA repeats | r(CAG) RNA repeat, TO-PRO-1 dye displacement fluorescence | inhibition, % at 3 µM | 370,000 compounds, 1.3% hits;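 active = inhibition above the plate cutoff, the mean of all test compounds on that plate plus 3 SD, cut at about 35% in these data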;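 also: 0% = DMSO alone and 100% = 100 µM mitoxantrone as full dye displacement; higher means more dye released from RNA so lower well fluorescence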
A3A deaminase – blocks human APOBEC3A ssDNA deamination | inhibition, % at 20 µM | recombinant A3A, FAM/TAMRA ssDNA deamination fluorescence | AID 493011 | 330,000 compounds, 0.41% hits;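 active = at least 40% inhibition at 20 µM here, with at most 30% in a related deaminase screen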;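 also: plate controls were A3A with DMSO for no effect and wells lacking A3A enzyme for full effect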
Target sequence (P31941 whole entry, looked up): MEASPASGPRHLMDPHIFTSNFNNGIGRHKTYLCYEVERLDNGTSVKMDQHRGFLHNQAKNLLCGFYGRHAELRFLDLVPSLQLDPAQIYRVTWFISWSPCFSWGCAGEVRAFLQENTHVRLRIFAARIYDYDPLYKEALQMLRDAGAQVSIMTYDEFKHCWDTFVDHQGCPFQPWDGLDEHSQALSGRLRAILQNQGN
PHOSPHO1 block – PHOSPHO1 (human) inhibition; 290,000 compounds, 1.1% hits; recombinant PHOSPHO1, absorbance phosphatase assay; Q8TCT1; inhibition, % at 13.3 µM; in the data active = inhibition above about 60%
* = called active by the depositor; u = inconclusive; x = not tested or not shown.

SMILES	A3G deaminase	ALR inh	aDG glyco act	rCAG binder	A3A deaminase	PHOSPHO1 block
CC1Cc2nc(SCC(=O)N3CCc4ccccc43)n(C)c(=O)c2S1 (configuration not stated)	-2	98*	1	3	1	-31
C=CCn1c(-c2cccnc2)n[nH]c1=S	-5	33	0	-2	-4	-5
CN(Cc1ccccc1)C(=S)NC(=O)C1CCCCC1	-6	-18	0	-3	-3	31
CCOc1cc(N2CCOCC2)c(OCC)cc1NC(=O)c1c(-c2ccccc2)noc1C	0	2	0	-2	-1	x
c1ccc(Cc2nn3c(Cn4nnc5ccccc54)nnc3s2)cc1	14	-6	0	2	4	91*
C[C@@H]1CN(c2ccc(N3CCNC[C@H]3C)cc2C#N)C[C@H](C)O1	x	x	x	3	x	x
COc1ccc(OCc2nn3c(Cn4cnc5ccccc54)nnc3s2)cc1	8	-7	1	0	-2	81*
COCCn1cnnc1SCC(=O)c1ccc(S(=O)(=O)N2CCCC2)cc1	-8	87*	0	9	-3	33
S=c1[nH]nc(-c2ccncc2)n1/N=C/c1cccc(Cl)c1	53*	-1	0	1	-4	-15
N#CC(CCc1ccccc1[N+](=O)[O-])(CCc1ccccc1[N+](=O)[O-])C(N)=O	x	x	0	0	x	x
Cn1c(Cc2nc3ccccc3n2C)nc2ccccc21	-5	6	0	-3	-3	x
CCCc1nnc(NC(=O)CCC(=O)N2CCN(Cc3ccc(C)cc3C)CC2)s1	-5	-5	1	-8	0	24
Nc1nnc(CC(=O)N/N=C/c2cc([N+](=O)[O-])cc(Br)c2O)s1	-8	44	0	59*	-2	-32
CNC(=S)NNC(=O)COc1ccc(C)c(C)c1	-5	90*	0	-4	-4	0
Cc1nnc(SCC(=O)c2cc(C)n(C3CC3)c2C)s1	-3	55	0	0	3	105*
Cc1ccc(-n2c(SCC(=O)Nc3ccc(N4CCOCC4)cc3)nc3ccccc3c2=O)cc1	-7	-4	0	9	-3	-11
NC(=O)C1C2C=CC(C2)C1c1ccccc1 (configuration not stated)	x	x	0	0	x	x
COc1ccc(N2CCN(c3ccc(C(=O)O)cc3[N+](=O)[O-])CC2)cc1	-6	79*	0	4	-1	x
COCCCn1c(SCC(=O)c2ccccc2)nc2ccccc2c1=O	1	2	1	-8	0	30
Cc1cc(C(=O)CSc2nnnn2C)c(C)n1-c1ccc2c(c1)OCCO2	-8	x	0	4	-5	43
Cc1ccccc1C(=O)NC1CCCCN(Cc2cccc(Cl)c2)C1=O (configuration not stated)	x	x	x	0	x	x
CC(=O)Nc1ccc(S(=O)(=O)NC(C)C(=O)NC(C)c2ccccc2)cc1 (configuration not stated)	-7	99*	0	3	-6	-14
Cc1ccc(-n2c(SCC(=O)NC3CCS(=O)(=O)C3)nc3ccccc3c2=O)c(C)c1 (configuration not stated)	x	x	0	1	x	x
Cc1cc(N2C(=O)C(O)=C(C(=O)c3ccc(C)o3)C2c2cccc(Cl)c2)no1 (configuration not stated)	x	x	0	27	x	x
COC(=O)C1CN(Cc2ccccc2)CCS(=O)(=O)N1Cc1ccccc1F (configuration not stated)	x	x	x	1	x	x
SMILES	A3G deaminase	ALR inh	aDG glyco act	rCAG binder	A3A deaminase	PHOSPHO1 block
Cc1ccc(-n2c(Cl)c(Cl)nc(Cl)c2=O)cc1	x	97*	0	x	x	-5
COc1ccc(C(C(=O)N(C)C2CCCC2)N(Cc2ccc(F)cc2)C(=O)c2csc3ccc(Cl)cc23)cc1OC (configuration not stated)	x	x	x	9	x	x
Cc1cc(C)nc(-n2nc(C)cc2Nc2ccccc2)n1	8	98*	1	-2	8	16
O=C(c1ccc2ccccc2n1)N1CCN(c2ccccc2O)CC1	0	98*	0	-2	0	24
Cc1ccc2nc(NCCO)nc(-c3ccccc3)c2c1	-5	98*	0	-6	-3	-25
CCCCSCCCNC(=S)Nc1ccccc1C	-13	77*	2	-5	1	-1
O=C1ON=C(c2cccc([N+](=O)[O-])c2)/C1=C/c1ccc(O)cc1	1	61	0	23	5	3
CCc1cccc(CC)c1NC(=O)C1SC(=Nc2ccccc2C)C(c2nc3ccccc3s2)=C1N (configuration not stated)	0	-1	3	42*	-2	21
